HEK293 tox: kills HEK 293 cells; actives 6.6% (n = 94,000); Potency, µM (series often up to 115 µM), for the others: at the highest dose activity change, negative = cytotoxicity, most hits filed as inhibitors; HEK 293 viability, ATP luminescence (CellTiter-Glo), 48-72 h; AID 1345083; further: nearly all actives have a fitted effect of over 60% in size
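Read-out: CellTiter-Glo ATP luminescence. Cells: HEK 293, 250 cells/well. Exposure: 48 or 72 hr, 37 degree Celsius.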
NIH3T3 tox: cytotoxic compounds in NIH 3T3 cells; NIH 3T3 viability, CellTiter-Glo ATP luminescence, 48-72 h; actives 4.3% (n = 94,000); Potency, µM (series often up to 96.7 µM), for inactives: at the highest dose activity change, negative = cytotoxicity, actives largely listed as inhibitors; further: nearly all actives have a fitted effect of over 55% in size
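Cytotoxicity was measured by CellTiter-Glo ATP luminescence after 48 or 72 h compound exposure at 37 °C. Mouse NIH 3T3 fibroblasts were seeded at 400 cells/well and dosed by 23 nL pin transfer.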
NPR1 antag: human Npr1 receptor antagonism; HEK293 hNpr1 GloSensor cGMP, ANP-stimulated luminescence; Potency, µM (series often up to 46.3 µM), without a hit: at the top dose activity change, negative = inhibition, actives largely listed as inhibitors; P16066; actives 1.6% (n = 76,000); AID 1347048; calls by dose curve; further: nearly all actives have a fitted effect of over 60% in size
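Compound pre-incubated 30 min at room temperature on GloSensor-loaded HEK293 cells stably carrying hNpr1 and the pGS-40F cGMP biosensor. Stimulation uses hNppA at 0.1 nM final; luminescence is taken at baseline and 20 min post-agonist.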
GPT2 inhibitor: blocks human glutamate pyruvate transaminase 2. Recombinant GPT2, coupled pyruvate oxidase/HRP Amplex Red fluorescence. Potency, µM (series often up to 57.7 µM), for the others: at the top dose activity change, negative = inhibition, hits mostly inhibitors. actives 0.25% (n = 100,000). AID 1671188; further: nearly all actives have a fitted effect of over 60% in size
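Fluorescence of coupled pyruvate oxidase/HRP/Amplex Red system (50uM Amplex, 30 min, dark) reports pyruvate formed by GPT2. Enzyme reaction: 10ng/uL GPT2, 2mM L-alanine, 250uM a-KG, 30 min room temperature, pH 7.5; 50uM AOA control.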
Luciferase inh: inhibitors of firefly (Photinus pyralis) luciferase. P08659. purified P. pyralis luciferase, luminescence, biochemical. Potency, µM (highest dose often 115 µM), hits mostly inhibitors. actives 2.5% (n = 76,000). AID 1347043; further: nearly all actives have a fitted effect of over 65% in size
Target sequence (P08659 whole entry, looked up): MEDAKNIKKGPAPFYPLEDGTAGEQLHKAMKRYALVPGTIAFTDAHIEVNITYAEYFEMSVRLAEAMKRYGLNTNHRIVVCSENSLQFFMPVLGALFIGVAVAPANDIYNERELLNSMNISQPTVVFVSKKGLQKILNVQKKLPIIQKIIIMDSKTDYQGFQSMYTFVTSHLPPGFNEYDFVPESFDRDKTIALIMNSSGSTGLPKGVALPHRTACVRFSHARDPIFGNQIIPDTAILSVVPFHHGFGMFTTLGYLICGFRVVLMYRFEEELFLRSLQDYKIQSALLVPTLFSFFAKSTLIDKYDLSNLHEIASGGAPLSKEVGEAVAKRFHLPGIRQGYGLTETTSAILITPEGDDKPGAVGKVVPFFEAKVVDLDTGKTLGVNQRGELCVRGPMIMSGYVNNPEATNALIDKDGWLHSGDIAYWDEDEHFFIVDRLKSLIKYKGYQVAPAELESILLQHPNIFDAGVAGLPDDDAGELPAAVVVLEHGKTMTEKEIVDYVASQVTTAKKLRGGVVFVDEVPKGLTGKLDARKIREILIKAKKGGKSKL
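FLuc 10nM, D-luciferin 10uM, ATP 10uM, Mg acetate 10mM, Tris acetate pH 7.5, Tween/BSA; cpd qHTS; enzyme added last; CCD luminescence.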
The depositor's hits bear a star; ! = a repeat was not active; [ ] = another dose, or the depositor's remark. Shown are actives, neighbours in structure and some others; about 10% of the full set was active somewhere. Unless noted, the call rests on the fitted dose curve; in most records, active means well fitted curve in the direction sought with a large enough effect; inconclusive means small, poorly fitted or top-dose-only effect, or another doubt; inactive means no such curve, though single readings can be large; an effect the other way counts as inactive or inconclusive. On the % scale 0 is the no-effect control and ±100 the full control effect; potency means the concentration at half of the fitted maximal effect.

What do the screens show for `O=c1c2nc(-c3ccccc3)ccc2ncn1-c1ccccc1`?
HEK293 tox: inconclusive; NIH3T3 tox: inconclusive; NPR1 antag: -2.2%[70.6 µM]; GPT2 inhibitor: 0.9%[88.5 µM]; Luciferase inh: inactive

What do the screens show for `CCOCCCNC(=O)CN1C(=O)C(Oc2ccc(F)cc2)C12CCCCC2` (centres undefined)?
HEK293 tox: -23.8%; NIH3T3 tox: -30.7%; GPT2 inhibitor: 2.4%

How did O=C(OCc1ccccc1)N1CCC2(CC1)C(=O)NN=C2C1CC1 do in these assays?
HEK293 tox: 112µM*; NIH3T3 tox: -11.1%[138 µM]; NPR1 antag: -2.2%[70.6 µM]; GPT2 inhibitor: 0.8%[88.5 µM]; Luciferase inh: inactive

Results for COc1ccc([C@H]2CN(C(=O)C3CCN(C(=O)N(C)C)CC3)C[C@@H]2N)cc1 ?
HEK293 tox: -15.8%; NIH3T3 tox: -14.5%; NPR1 antag: 4.0%; GPT2 inhibitor: -27.0%; Luciferase inh: inactive

How did CCOc1cc(=O)n2c(c1C(=O)NCC1CCCCC1)CCCCC2 do in these assays?
HEK293 tox: -20.7%; NIH3T3 tox: -10.3%; NPR1 antag: 6.5%; GPT2 inhibitor: inactive; Luciferase inh: inactive

Results for COc1cc(NC(=O)Cn2c(Nc3cc(C)cc(C)c3)nc(C)cc2=O)cc(OC)c1OC ?
HEK293 tox: inconclusive; NIH3T3 tox: inconclusive; NPR1 antag: inconclusive; GPT2 inhibitor: -5.1%; Luciferase inh: inactive

What do the screens show for `CS(=O)(=O)c1ccc(OCC2(CNCc3cccc(C(F)(F)F)c3)C[C@@H](O)[C@@H](O)C2)cc1` (some centres undefined)?
HEK293 tox: 79.4µM*; NIH3T3 tox: inconclusive; NPR1 antag: -3.9%; GPT2 inhibitor: 4.3%; Luciferase inh: inactive

How did CSCC[C@@H]1NC(=O)c2cc(NC(=O)c3ccc(-n4cnnn4)cc3)ccc2NC1=O do in these assays?
HEK293 tox: 6.1%; NIH3T3 tox: 2.9%; NPR1 antag: -3.4%; GPT2 inhibitor: inconclusive; Luciferase inh: inactive

Results for COc1ccc(-c2n[nH]c3c2CC(=O)N(Cc2ccccn2)C3)cc1F ?
HEK293 tox: inconclusive; NIH3T3 tox: inconclusive; NPR1 antag: -0.2%[70.6 µM]; GPT2 inhibitor: 4.2%[88.5 µM]; Luciferase inh: inactive

How did COc1ccc(Nc2ccnc(N3CCN([S+](=O)([O-])c4cccc(C(F)(F)F)c4)CC3)n2)cc1 do in these assays?
HEK293 tox: 31.6µM*; NIH3T3 tox: inconclusive; GPT2 inhibitor: inconclusive

Results for Cc1cc(C)c(CNC(=O)c2cc(-c3ccccc3O)cc3c2OCCN3C(C)C)c(=O)[nH]1 ?
HEK293 tox: inconclusive; NIH3T3 tox: inconclusive; NPR1 antag: -12.0%; GPT2 inhibitor: inconclusive; Luciferase inh: inactive

How did O=C(COc1ccccc1)N1CCC(c2n[nH]c(=O)n2Cc2ccc(F)cc2)CC1 do in these assays?
HEK293 tox: inconclusive; NIH3T3 tox: 28.2µM*; NPR1 antag: 0.0%; GPT2 inhibitor: inactive; Luciferase inh: inactive

What do the screens show for `CC(=O)NC1(C)CCN(Cc2cccc(-c3cccc(Cl)c3)c2)C1` (centres undefined)?
HEK293 tox: 79.4µM*; NIH3T3 tox: inconclusive; NPR1 antag: 2.1%[70.6 µM]; GPT2 inhibitor: -13.1%[88.5 µM]; Luciferase inh: inconclusive

How did CCC(=O)N1Cc2ccccc2CC2(CCN(CC3CCNCC3)CC2)C1 do in these assays?
HEK293 tox: -9.6%; NIH3T3 tox: 4.9%; GPT2 inhibitor: -6.4%

Results for O=C(c1ccccc1)N1Cc2[nH]cnc2C[C@H]1c1nc(-c2ccc(Cl)cc2)no1 ?
HEK293 tox: inconclusive; NIH3T3 tox: inconclusive; NPR1 antag: -25.0%[70.6 µM]; GPT2 inhibitor: inactive; Luciferase inh: inactive

How did COc1cccc(C(=O)N(C)Cc2ccc(-c3ccccc3)cc2)c1 do in these assays?
HEK293 tox: 70.8µM*; NIH3T3 tox: inconclusive; NPR1 antag: 5.8%[70.6 µM]; GPT2 inhibitor: -2.1%[88.5 µM]; Luciferase inh: inactive

What do the screens show for `O=C(c1ccccn1)N1CCC(N2C(=O)C(OCC3CC3)C23CCOCC3)CC1` (centres undefined)?
HEK293 tox: 0.0%; NIH3T3 tox: 3.0%; NPR1 antag: -10.0%; GPT2 inhibitor: 2.1%; Luciferase inh: inactive

How did COc1cccc(Nc2cc(CN3CCC(C)(NC(C)=O)CC3)cc(OC)c2)c1 do in these assays?
HEK293 tox: 112µM*; NIH3T3 tox: 100µM*; NPR1 antag: -1.2%[70.6 µM]; GPT2 inhibitor: -10.2%[88.5 µM]; Luciferase inh: inactive

What do the screens show for `CC(=O)Nc1cccc(C(=O)N2CCC(c3n[nH]c(=O)n3-c3ccccc3)CC2)c1`?
HEK293 tox: 7.9%; NIH3T3 tox: inactive; NPR1 antag: 7.1%; GPT2 inhibitor: -18.0%; Luciferase inh: inactive

Results for CC(C)CC(=O)N1CCC(CC(=O)NCc2ccccc2)C1 (centres undefined) ?
HEK293 tox: 0.9%; NIH3T3 tox: -6.6%; NPR1 antag: 10.2%; GPT2 inhibitor: inactive; Luciferase inh: inactive

What do the screens show for `COc1ccc(CC(=O)N2CCCN(c3cc(-c4ccc(Cl)cc4)[nH]n3)CC2)cc1`?
HEK293 tox: 39.8µM*; NIH3T3 tox: inconclusive; NPR1 antag: inconclusive; GPT2 inhibitor: inconclusive; Luciferase inh: inactive

Results for COc1ccccc1/C=C/CN1CC[C@@H](c2ccc3c(c2)OCO3)[C@H](O)C1 ?
HEK293 tox: inconclusive; NIH3T3 tox: -29.6%; NPR1 antag: 4.8%; GPT2 inhibitor: inactive; Luciferase inh: inactive

Results for O=C(NC1CC1)c1ccccc1OC1CN(Cc2ccc(C(F)(F)F)cc2)C1 ?
HEK293 tox: 89.1µM*; NIH3T3 tox: inconclusive; NPR1 antag: 2.8%; GPT2 inhibitor: -3.5%; Luciferase inh: inactive

What do the screens show for `CC1=C[C@@H](CO)[C@H](C(C)C)C[C@H]1CC(=O)NCc1ccc(C(F)(F)F)cc1`?
HEK293 tox: 39.8µM*; NIH3T3 tox: inconclusive; NPR1 antag: -0.4%[70.6 µM]; GPT2 inhibitor: 0.8%[88.5 µM]; Luciferase inh: inactive

Results for COc1ccccc1-c1ccc(CN2CCCCC2C(=O)N2CCC(c3ccccc3)CC2)cc1 (centres undefined) ?
HEK293 tox: 25.1µM*!; NIH3T3 tox: 39.8µM*

What do the screens show for `COc1cccc(CN2CCC[C@@H](O)[C@H](NC(=O)c3ccc(OCc4ccccc4)cc3)C2)c1`?
HEK293 tox: inconclusive; NIH3T3 tox: 35.5µM*; NPR1 antag: -15.0%; GPT2 inhibitor: inactive; Luciferase inh: inactive

Results for Cc1ccc(-c2ccc3nnc(CNC(=O)Cc4cccc(F)c4)n3n2)cc1C ?
HEK293 tox: inconclusive; NIH3T3 tox: inconclusive; NPR1 antag: 2.0%; GPT2 inhibitor: inactive; Luciferase inh: inactive

What do the screens show for `CCOc1ccc(NC(=O)CCC2CCCN(S(=O)(=O)c3cccc(F)c3)C2)cc1` (centres undefined)?
HEK293 tox: 35.5µM*; NIH3T3 tox: -22.4%; GPT2 inhibitor: inactive

Compound activity: PubChem BioAssay, National Center for Advancing Translational Sciences (NCATS)
